TGFb inhibitor – blocks TGF-b signaling | 410,000 tested, 1.2% active | AID 588855 | HepG2 CAGA-GFP TGF-b/SMAD3 reporter, GFP fluorescence, 18 h; TGF-beta stimulated, 500 pg/mL final | Potency, µM (doses to about 46.1 µM), for inactives: top-dose activity, negative = inhibition, usual class: inhibitors; further: potency means the concentration at half of the fitted maximal effect; on the % scale 0 is the no-effect control and ±100 the full control effect; nearly all actives have a fitted effect of over 65% in size
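Smad-responsive CAGA-GFP expression was quantified in HEPG2 cells exposed to compounds and 500 pg/mL final TGF-beta for 18 h at 37 degrees C; unstimulated wells defined full inhibition.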
HepG2 viability – counter-screen for TGF-b inhibitors: cytotoxicity in HepG2 cells. 410,000 tested, 0.76% active. AID 588856. Potency, µM (doses to about 46.1 µM), for inactives: top-dose activity change, negative = cytotoxicity, most hits filed as cytotoxic. HepG2 CAGA-GFP viability, ATP luminescence, 18 h; further: potency means the concentration at half of the fitted maximal effect
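HepG2 CAGA-GFP cells (1000/well, DMEM with 1% FBS) received compound, then TGF-beta at 500 pg/mL final, and were incubated 18 hours at 37 degrees C. Viability was read by CellTiter-Glo luminescence. Media-only wells were set as complete cell-killing and DMSO as no toxicity.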
ATXN viability – reduces viability in counter-screen for ATXN expression inhibitors. S2 cells (HEK-293 line with an ATXN2-luciferase reporter) viability, CellTiter-Fluor protease fluorescence, 24 h. Potency, µM (series often up to 56.7 µM), most hits filed as cytotoxic. 400,000 tested, 0.49% active; further: potency means the concentration at half of the fitted maximal effect; nearly all actives have a fitted effect of over 40% in size
D3 antag – antagonists of human D3 dopamine receptor | P35462 | AID 652054 | D3R cells, DiscoveRx beta-arrestin luminescence, antagonist mode; active compounds read low | 360,000 tested, 2.5% active | max response, negative = inhibition, %; in the data active means max response below about -50%; inconclusive means no clear call, values can overlap the other calls; further: on the % scale 0 is the no-effect control and ±100 the full control effect
Target sequence (P35462 whole entry, looked up): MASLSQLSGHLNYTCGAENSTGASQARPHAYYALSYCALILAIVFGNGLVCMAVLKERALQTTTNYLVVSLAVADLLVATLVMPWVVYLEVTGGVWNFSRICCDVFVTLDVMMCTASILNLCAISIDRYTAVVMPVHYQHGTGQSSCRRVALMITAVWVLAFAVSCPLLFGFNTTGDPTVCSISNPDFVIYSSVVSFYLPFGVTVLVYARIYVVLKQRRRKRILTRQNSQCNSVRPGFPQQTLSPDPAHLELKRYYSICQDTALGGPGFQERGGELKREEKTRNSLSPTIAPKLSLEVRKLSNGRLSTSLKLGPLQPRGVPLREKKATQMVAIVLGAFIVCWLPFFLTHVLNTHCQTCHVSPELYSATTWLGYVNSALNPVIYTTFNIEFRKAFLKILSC
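Cells expressing the human receptor were seeded at 1500 cells/well, incubated overnight at 37 degrees C in 5% CO2, then exposed to library compounds with dopamine controls for 90 minutes at 37 degrees C before luminescent detection.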
ATXN2 expr inh – reduces ATXN2 reporter expression in HEK-293 cells. HEK-293 ATXN2-luciferase reporter, luminescence, 24 h. AID 1745845. Potency, µM (titrated, usually from 57 µM), for inactives: at the highest dose activity change, negative = inhibition, usual class: inhibitors. 360,000 tested, 0.72% active; further: potency means the concentration at half of the fitted maximal effect; on the % scale 0 is the no-effect control and ±100 the full control effect; nearly all actives have a fitted effect of over 55% in size
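qHTS (up to 57 uM final) was run with 24 h compound exposure of reporter cells at 37 °C. Each well was multiplexed: SteadyGlo luminescence measured ATXN2-luciferase expression after a fluorogenic Gly-Phe-AFC viability readout (25 uM final).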
DRD3 agonist – D3 dopamine receptor (human) agonism; 410,000 tested, 0.58% active; AID 652048; D3R DiscoveRx beta-arrestin cells, luminescence, 90 min; max activation, %; in the data active means max activation above about 30%; further: 0% is about no effect
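Agonist mode: compounds and dopamine controls were applied to plated cells for 90 min at 37 degrees C after an overnight attachment at 1500 cells/well. Luminescent read-out followed 30 - 60 minutes at room temperature with DiscoveRx detection reagent.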
The depositor's hits bear a star; i = inactive; ? = inconclusive; . = no result shown; ! = not active in a repeat; [ ] = another dose, or the depositor's remark. The list is not random: actives were taken first. Their share in the collection is about 4.7%. Unless noted, the call rests on the fitted dose curve; in most records, active means well fitted curve in the direction sought with a large enough effect; inconclusive means small, poorly fitted or top-dose-only effect, or another doubt; inactive means no such curve, though single readings can be large; an effect the other way counts as inactive or inconclusive.

SMILES | TGFb inhibitor | HepG2 viability | ATXN viability | D3 antag | ATXN2 expr inh | DRD3 agonist
CC(=O)c1ccc(OC2(C)CCN(Cc3ccc4c(c3)OCCO4)C2)cc1 (stereo unspecified) | 36.1% | -8.0% | i | -68.8* | 4.3% | -10.2
Cc1cc(C)cc(NS(=O)(=O)c2ccc3[nH]cc(C(=O)NCCc4ccccc4)c(=O)c3c2)c1 | -25.6% | -23.1% | ? | . | -15.1% | -1.5
Cc1ccc(SC[C@H](C)CN2CC[C@H](O)CCC2=O)cc1 | -2.9% | -14.2% | . | . | . | .
COc1ccc(OC)c(-c2nnc3ccc(-c4ccc(OC)c(O[C@@H]5CCOC5)c4)nn23)c1 | . | . | . | . | 27.3µM* | .
COc1ccc2c(c1)O[C@H](c1ccc3c(c1)OCO3)[C@@H](OC(=O)N[C@H]1CCCc3ccccc31)C2=O | -2.8% | -1.2% | i | 1.4 | 14.7% | 54.2*
CN1CCN(C2Cc3ccc(F)cc3Sc3cc(F)c(Cl)cc32)CC1 (stereo unspecified) | ? | 20µM* | ? | -105.4* | ? | -20.6
Cn1c(=O)c2c(O)c(Cc3ccccc3)c(=O)n(C)c2n(C)c1=O | 18.8% | 3.2% | i | -7.1 | 24.0% | -3.4
COc1cc(OC)c(OC)cc1CN1CCOc2ccc(CN3CCN(C(C)=O)CC3)cc2C1 | . | . | i | . | . | .
Cc1ccc(Cn2c(=O)c3ccccc3n3c(-c4cccc(O)c4)nnc23)cc1 | -3.4% | -9.3% | i | . | -0.4% | -0.4
COc1cc(-c2cc3nc(NCc4cccc(Cl)c4)ccn3n2)cc(OC)c1OC | ? | -55.7% | ? | 6.9 | 12.6µM* | 13.1
Cc1ccc(C(=O)N/N=C\c2cccnc2)s1 | 14.5% | -4.0% | i | 1.1 | 11.7% | -9.1
CCCN1C2CCCC1CC(NC(=O)c1ccc(OC)cc1)C2 (stereo unspecified) | 5.7% | 29.3% | i | -2.2 | -55.0% | 0.1
Cc1ccc2nc(N3CCC(C(=O)N4CCN(c5cccc(Cl)c5)CC4)CC3)[nH]c2c1 | -36.7% | -42.0% | . | . | . | -13.1
COc1ccc(C2=NN(CC(=O)NCCc3ccc(OC)c(OC)c3)C(=O)CC2)cc1 | -24.0% | -47.9% | . | . | . | -9.6
CCN1CCN(c2cc(SC(C)C)nc(-c3ccc(OC)cc3)n2)CC1 | ? | -56.6% | ? | -64.9* | ? | -23.2
Cc1cc(N2CCN(C)CC2)nc2ccc(NC(=O)Nc3ccccc3)cc12 | ? | 12.6µM* | . | . | -19.2% | -5.2
COc1ccc(-c2nc(S(=O)(=O)c3ccc(C)cc3)c(NCc3ccccc3)o2)cc1 | -0.1% | -17.6% | i | . | 0.5% | -15.1
NC(c1csc(NC(=O)Nc2cccc(Cl)c2)n1)C1CCCCC1 (stereo unspecified) | ? | -105.1% | 28.2µM* | -17.2 | ? | -16.8
COc1cc(C(=O)N=c2sccn2C)c([N+](=O)[O-])cc1OC | 0.0% | 2.6% | i | -4.2 | 10.4% | 1.3
CC(=O)N[C@@H](C)C(=O)NCC1Cc2cc(C)cc(-c3cnccn3)c2O1 (stereo partly specified) | . | . | i | . | . | .
C=C(C)C1CC=C(CN2CCC(C(=O)OCC)CC2)CC1 (stereo unspecified) | -17.1% | -8.5% | i | -60.6* | -3.9% | -50.9
COc1cc(CNCCc2ccc(S(N)(=O)=O)cc2)ccc1OCc1ccc(Cl)cc1 | ? | -108.5% | 22.4µM* | 2.8 | 17.8µM* | 4.2
CC(NC(=O)C1CCN(C(=O)N2CCOc3ccc(Cl)cc32)CC1)c1ccccc1 (stereo unspecified) | ? | -16.1% | . | . | . | 1.9
CCC(C)(C)N1CC(=O)N(Cc2ccccc2)C(c2ccc(OC)cc2)C1=O (stereo unspecified) | 0.0% | 3.3% | i | -51.8* | -2.3% | 1.0
Cn1c(=O)c2c(nc(SCCN3CCCCC3)n2Cc2ccc(Cl)cc2)n(C)c1=O | 13.1% | -18.7% | i | -51.3* | -1.7% | 0.8
SMILES | TGFb inhibitor | HepG2 viability | ATXN viability | D3 antag | ATXN2 expr inh | DRD3 agonist
CC(=O)N(C1CC(C)C(C#N)(C#N)C1(C#N)C#N)N(C)C (stereo unspecified) | ? | -37.6% | 29.9µM* | -70.7* | ? | -17.9
CCC(=O)N1CCN(c2ccc(Cl)cc2NC(=O)c2ccc([N+](=O)[O-])o2)CC1 | ? | -13.8% | i | -17.6 | ? | -1.6
OC1(c2ccccc2)CCN(Cc2ccccc2)C2CCCCC21 (stereo unspecified) | -5.0% | -3.0% | i | -85.2* | -29.6% | 12.2
Cc1nc2ccn(Cc3ccco3)c(=O)c2cc1C(=O)N1CCN(c2ccccc2F)CC1 | ? | -32.8% | . | . | . | 2.0
CCOC(=O)c1sc(NC(=O)CSc2n[nH]c(-c3ccncc3)n2)c(C#N)c1C | ? | -41.3% | i | 0.0 | -10.4% | 3.3
Cc1ccc(S(=O)(=O)N2CCOCC2)cc1C(=O)NC1CCN(Cc2ccccc2)CC1 | -11.0% | -17.0% | i | 6.9 | 2.4% | -17.7
Cc1oc(-c2ccc(Cl)cc2)nc1CS(=O)CC(=O)N1CCN(c2cccc(C(F)(F)F)c2)CC1 (stereo unspecified) | 8.91µM* | 20µM* | . | . | . | -6.2
COc1cccc(C2CC(C(F)(F)F)n3nc(C(=O)Nc4c(C)n(C)n(-c5ccccc5)c4=O)cc3N2)c1 (stereo unspecified) | ? | 0.5% | i | -86.8* | -15.4%[2.22 µM] | 5.5
COc1ccc(C(=O)N2CCCC2)cc1 | -0.1% | -9.2% | i | -12.5 | 1.5% | -8.3
COc1ccccc1-c1ccnc(-n2ncc(C(=O)NC3CCCN(Cc4ccccc4)C3)c2C)n1 (stereo unspecified) | . | . | i | . | . | .
CC1CCCN(CCCNC(=O)c2ccc3c(c2)N(Cc2ccc(Cl)cc2)C(=O)c2ccccc2S3(=O)=O)C1 (stereo unspecified) | ? | 20µM* | . | . | . | -46.6
c1ccc(C2=Nn3c(nnc3-c3cc(-c4ccccc4)n[nH]3)SC2)cc1 | ? | -16.5% | ? | 19.1 | 53.1% | -0.5
COc1cc(C(=O)NCC(c2ccccc2)N(C)C)ccc1OCc1c(C)noc1C (stereo unspecified) | -15.3% | -11.5% | i | -99.9* | 0.7% | -26.1
Cc1ccc(Cl)cc1N1CCN(C(=O)c2cc(S(=O)(=O)N3CCC(C)CC3)cn2C)CC1 | 7.08µM* | -19.2% | i | . | 2.6% | -5.3
CCOC(=O)Cc1ccc(NC(=O)Nc2nnc(N3CCCCC3C)s2)cc1 (stereo unspecified) | 11.2µM* | -39.5% | . | . | . | 1.5
Cn1ccsc1=NC(=O)c1ccc([N+](=O)[O-])o1 | 28.2µM* | -75.3% | i | -15.9 | -4.5% | -0.9
COc1cc(/C=C/c2ccc3cccc([N+](=O)[O-])c3n2)ccc1OCC#N | 12.4% | 2.6% | i | 7.8 | -20.8% | -11.0
